# Data reported in the supplement of paper PMC6555819.
# Experiments:
# Assay in all cases: PBM binding z-score (relative to random genomic background probes); higher = stronger binding; sequences stand for … in GC…GCGATTGACAGCGTAGAATGAAGG
# [1] = test system: FXR:RXRa (NR concentration 270 nM, RXRa partner concentration 90 nM)
# Summary of the method: (§1)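 Binding z-scores take random background probes as their reference. They come from custom Agilent 4×180K protein-binding microarrays incubated 1 h with ligand-free nuclear receptor dimers, with antibodies against each partner (one per run) detecting binding. Scanned fluorescence was regression-normalized.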
# [2] = test system: LXRa:RXRa (NR concentration 270 nM, RXRa partner concentration 90 nM)
# Summary of the method: as §1
# [3] = test system: LXRa homodimer (NR concentration 270 nM)
# Summary of the method: as §1
# [4] = test system: LXRb:RXRa (NR concentration 270 nM, RXRa partner concentration 90 nM)
# Summary of the method: as §1
# [5] = test system: LXRb homodimer (NR concentration 270 nM)
# Summary of the method: as §1
# [6] = test system: PPARa:RXRa (NR concentration 270 nM, RXRa partner concentration 90 nM)
# Summary of the method: as §1
# [7] = test system: PPARg:RXRa (NR concentration 180 nM, RXRa partner concentration 90 nM)
# Summary of the method: as §1
# [8] = test system: PPARg:RXRa 270nM:90nM, anti-RXR (NR concentration 270 nM, RXRa partner concentration 90 nM)
# Summary of the method: as §1
# [9] = test system: PPARg:RXRa 30nM:10nM, anti-RXR (NR concentration 30 nM, RXRa partner concentration 10 nM)
# Summary of the method: as §1
# [10] = test system: PPARg:RXRa 90nM:30nM, anti-RXR (NR concentration 90 nM, RXRa partner concentration 30 nM)
# Summary of the method: as §1
# [11] = test system: PPARg:RXRa DBDmut IVT, anti-RXR (DBD mutation: RXRa K156A/R161A, NR concentration 270 nM, RXRa partner concentration 90 nM)
# Summary of the method: as §1
# [12] = test system: PPARg:RXRa IVT, anti-PPARg (NR concentration 270 nM, RXRa partner concentration 90 nM)
# Summary of the method: as §1
# [13] = test system: PPARg DBDmut:RXRa IVT, anti-PPARg (DBD mutation: PPARg1 K132A/R137A, NR concentration 270 nM, RXRa partner concentration 90 nM)
# Summary of the method: as §1
# [14] = test system: PPARg DBDmut IVT, anti-PPARg (DBD mutation: PPARg1 K132A/R137A, NR concentration 270 nM)
# Summary of the method: as §1
# [15] = test system: PPARg homodimer (NR concentration 180 nM)
# Summary of the method: as §1
# [16] = test system: PXR:RXRa (NR concentration 270 nM, RXRa partner concentration 90 nM)
# Summary of the method: as §1
# [17] = test system: PXR homodimer (NR concentration 270 nM)
# Summary of the method: as §1
# [18] = test system: RARa:RXR (NR concentration 270 nM, RXRa partner concentration 90 nM)
# Summary of the method: as §1
# [19] = test system: RARa homodimer (NR concentration 270 nM)
# Summary of the method: as §1
# [20] = test system: RARb:RXRa (NR concentration 270 nM, RXRa partner concentration 90 nM)
# Summary of the method: as §1
Sequence,PBM binding z-score [1],PBM binding z-score [2],PBM binding z-score [3],PBM binding z-score [4],PBM binding z-score [5],PBM binding z-score [6],PBM binding z-score [7],PBM binding z-score [8],PBM binding z-score [9],PBM binding z-score [10],PBM binding z-score [11],PBM binding z-score [12],PBM binding z-score [13],PBM binding z-score [14],PBM binding z-score [15],PBM binding z-score [16],PBM binding z-score [17],PBM binding z-score [18],PBM binding z-score [19],PBM binding z-score [20]
TAGCCTAGGTCATTGAGGGGCCAGTATAGAAAGC,4.54,3.48,0.272,2.84,1.08,3.67,2.08,2.48,0.353,1.49,1.9,2.84,0.198,0.125,2.84,2.36,-0.0238,3.39,-0.506,3.93
GCAGACAGGTGAAGCGCAGGTAACTCAGGGTGGC,-0.663,-0.276,-0.718,-0.713,-1.29,-0.0823,0.129,-0.656,-1.07,-0.9,0.302,0.226,-0.748,-1.21,-0.277,-0.484,-0.646,-0.125,-1.03,0.497
TAGCCTAGGTCATGCGGGCCAGTATTGTGTCGGC,3.83,2.94,0.0608,1.71,-0.269,3.48,1.84,2.13,0.0531,1.17,1.92,3.17,-0.152,-1.19,0.001,1.34,-0.847,1.82,-1.27,3.69
CCTACTGGGCCATCAGGTCCTTGATATCAACGTT,-0.312,-0.421,-0.282,-0.452,-0.521,0.449,0.742,1.4,-0.0903,0.582,3.89,3.63,0.113,-0.684,0.311,-0.471,-0.404,-0.307,0.115,0.33
CCGAGTAGGTAATGGGGCATTCAGGCAACGGTGA,-0.324,-0.287,-0.342,-0.153,-0.666,1.73,3.13,4.63,2.99,4.57,3.06,3.08,-0.988,-0.54,0.397,-0.417,-0.151,-0.249,-0.452,0.118
TCATCTAGGTAATACAGGTGAAAGTCGGCATCTA,0.88,0.831,0.409,0.796,0.445,2.05,1.29,2.5,3.85,3.22,4.07,4.08,1.3,1.36,0.913,0.275,0.512,0.694,1.29,0.575
TTACCAAGGTTAGCTGAGGTCGTTGATCCAACTC,2.11,4.83,0.313,2.51,-0.743,2.24,-0.0441,0.6,0.0802,0.486,0.191,0.594,-0.413,-0.849,0.103,5.71,1.46,2.83,-0.023,2.1
AGAATGAGGTTAAGATCAGGAAAACAGAATACAT,2.16,1.98,-0.0642,1.77,-0.122,3.76,2.48,2.46,1.03,1.72,2.5,2.67,1.33,0.813,0.0242,1.08,0.189,1.93,0.732,1.9
CCTACTGGGCCAAAAAGGTCATTTATGCCGATAA,3.57,4.05,4.05,4.58,0.674,4.48,3.08,3.67,1.23,2.79,3.34,3.95,0.881,-0.177,3.37,4.67,3.36,4.88,1.02,3.7
CTTCCAAGGTCAAAGGTCAGTGAAGAGATGACGG,8.35,7.17,4.94,6.74,2.43,7.29,11.1,9.09,8.56,10.7,4.31,5.99,1.55,2.25,5.02,7.21,2.73,8.8,3.33,5.92
ACTAGTTGGTCAGCTGAGGTCACACGCAATTCGG,4.13,3.59,2.5,3.3,0.152,3.71,1.57,2.37,0.407,1.44,1.54,2.63,0.387,0.616,2.87,5.51,1.79,4.68,0.262,3.53
AGAACGAGGGCACGCTGAGTAGATAGCAGAGTAG,0.37,0.529,-0.626,0.201,-0.892,2.15,2.28,1.87,0.547,1.18,4.04,3.83,1.29,0.195,0.114,0.201,-0.149,0.712,-0.354,2.4
TCTTGTCGATCAGCAGGTTAAGAAAGCTGGCCAA,0.435,0.635,-0.135,0.381,0.00876,0.714,-0.663,1.47,2.63,1.91,1.61,0.358,-0.732,0.173,0.131,0.254,-0.436,0.75,-0.254,0.466
ACAGACAGGTGATGACGGTAACTCAGGCTATCAT,-0.347,-0.186,-0.31,-0.476,-0.424,-0.121,0.839,-0.227,-0.335,-0.0238,0.226,0.0775,-0.319,-0.184,-0.306,-0.319,-0.0472,-0.196,0.273,0.237
GCTCGGAGGACAGGGTCAGAGCTTTGTCCGTAGA,1.13,0.858,-0.746,0.906,-1.08,2.62,-0.204,0.469,-0.854,0.00374,-0.294,0.104,-1.35,-1.12,-0.0128,1.22,-0.77,2.28,-1.04,2.55
CAAACTAGGTTAAGAGGTCAAAGTCCGCTTCCCG,5.61,5.82,6.25,4.8,1.58,5.87,7.84,7.23,5.52,7.19,7.16,7.32,2.96,2.44,4.58,5.64,2.31,6.47,2.19,4.23
CTACCAAGGTGAACAAGGTCGTTGCTTACTATTC,1.51,1.61,0.37,2.11,-0.314,2.55,0.964,1.34,-0.119,0.845,2.88,2.58,0.0347,-0.195,1.15,3.08,1.88,2.64,-0.135,2.23
GCTTACGGGTCAATGGTTATAGCATGAATAGAAT,4.8,2.75,-0.289,2.89,0.196,4.78,4.3,4.54,1.86,3.57,3.66,3.16,0.504,0.889,1.06,2.21,0.167,3.03,0.149,3.43
CCTAGCAGGCCAATCTGGGTCACTGAAGGCTTGA,1.19,1.16,-0.588,0.364,-1.38,3.01,1.75,2.55,0.263,1.81,4.44,5.17,0.524,0.356,0.812,0.783,-0.752,1.67,-0.428,1.64
TCTGCTAGGGCAGTTGGTCAGCTAACGAGCTGCC,-0.253,-0.634,-0.708,-0.857,-0.624,-0.359,-0.953,0.135,0.729,0.414,1.38,0.996,-0.206,-0.384,-0.702,-0.671,-0.958,-0.138,-1.3,1.14
TCTATTAGCTGATTAGGGCAACCGAAACAGCGGA,0.113,-0.201,-0.333,-0.12,-0.075,0.627,-0.00749,1.41,2.86,2.13,1.49,1.49,0.731,0.319,-0.183,-0.0443,-0.871,0.252,-0.337,0.444
CGTCCAAGGTCAGCAGGTCCGTGAAAGCGACGTG,4.81,3.09,-0.42,2.19,-0.0479,4.13,2.24,3.15,0.0631,1.82,2.55,2.38,-0.178,-1.09,1.99,2.47,0.631,3.08,0.18,4.86
TCATATAGGTCATACAGGTGAAAGTCGGCATCTA,6.18,5.45,1.98,4.49,1.72,5.68,7.05,6.57,5.26,6.25,6.93,6.78,2.18,2.34,2.69,3.62,1.06,4.44,2.39,4.2
TTACCAAGGTGTGCTGAGGTCGTTGATCCAACTC,0.714,0.293,-0.284,0.587,-0.354,0.88,-0.381,0.606,-0.307,0.00377,-0.56,0.137,-0.549,-0.745,0.0378,2.18,0.694,1.18,-0.699,0.629
CCTAGTTGGTGAGGAGGTCACACACCGGATATGA,2.72,3.07,1.61,3.19,0.489,3.86,2.06,3.07,1.4,2.31,0.486,2.56,0.735,0.147,3.46,3.86,1.61,4.11,1.97,3.1
CAAACTAGGTCACGAAAGGTCAGAGTCGAATGAC,6.76,7.61,5.28,6.37,1.23,5.96,10.3,7.74,6.9,8.34,8.85,9.13,3.21,1.91,7.35,6.33,1.71,6.97,5.45,5.39
TCTCGGAGGACACAAAAGGTCAGAGCTCGACATC,2.8,4.16,2.83,3.27,0.142,3.53,1.51,2.66,2.44,2.62,1.53,1.65,-0.0324,-0.692,3.51,3.82,0.682,4.29,1.33,4.08
CCGACTGGGGAATAAGGTTACCATAAGCCAGCCC,0.215,1.7,-0.22,0.69,-0.763,1.35,1.09,1.47,0.215,1.03,1.7,1.42,-0.845,-0.915,0.47,0.362,0.0229,1.11,-0.12,0.793
